The values that follow come from PubChem BioAssay (NCATS).

The structures appear in SMILES notation. For part of these data: Results with a measured potency or affinity are listed apart. The source made the active and inactive calls. No rule for the calls is given here.

For one test the following is noted: Ebola virus entry assay, ratio channel.
Consider `C[C@]12CC[C@H]3[C@@H](CC[C@@]45O[C@H]4C(O)=C(C#N)C[C@]35C)[C@H]1CC[C@H]2O`, for which the result was inactive. As to `C#C[C@]1(O)CC[C@H]2[C@@H]3CCc4cc(OC5CCCC5)ccc4[C@H]3CC[C@@]21C`, the half-maximal activity concentration (AC50) was 5.01 µM (active).

Turning to `COc1ccc2c(c1)c(CC(=O)OC/C=C(\C)CC/C=C(\C)CCC=C(C)C)c(C)n2C(=O)c1ccc(Cl)cc1`, the outcome was inactive. Consider `O=c1c(C2CC(c3ccc(-c4ccc(Br)cc4)cc3)Cc3ccccc32)c(O)sc2ccccc12` (centres undefined), for which the outcome was inactive. In the case of `CNCCCC12CCC(c3ccccc31)c1ccccc12`, the half-maximal activity concentration (AC50) is 3.16 µM (active). Turning to `COc1ccc(C(=O)c2ccccc2)c(O)c1`, the outcome was inactive. On to `CCCCN(CCCC)CCCOC(=O)c1ccc(N)cc1`, for which the AC50 was 8.91 µM (active). In the case of `COc1ccccc1N1CCN(CCCCNC(=O)c2ccc(-c3ccc(C(C)=O)cc3)cc2)CC1`, the outcome was inactive. The same measure, in the same setting: the same measure for `CN(c1nccc(=O)[nH]1)C1CCN(c2nc3ccccc3n2Cc2ccc(F)cc2)CC1`: “inactive”; for `COC(=O)[C@@H]1[C@H]2C[C@H]3c4[nH]c5ccccc5c4CCN3C[C@@H]2CC[C@@H]1O`: “inactive”. On to `CN(C)[C@@H]1C(=O)C(C(N)=O)=C(O)[C@@]2(O)C(=O)C3=C(O)c4c(O)cccc4C[C@H]3C[C@@H]12`, for which the AC50 is 17.8 µM (active).

With `CCN(CC)C(=O)[C@@H]1C=C2c3cccc4[nH]cc(c34)C[C@H]2N(C)C1`, the outcome was inactive.

Turning to `COc1cccc2c1C(=O)c1c(O)c3c(c(O)c1C2=O)C[C@@](O)(C(=O)CO)CC3OC1CC(N2CCOC(OC)C2)C(O)C(C)O1` (some centres undefined), the result was inactive.

For a further test the following is noted: Ebola virus entry assay, green channel fluorescence.
In the case of `CCS(=O)(=O)CCn1c([N+](=O)[O-])cnc1C`, the outcome was inactive. `CC(O)(P(=O)(O)O)P(=O)(O)O`: the compound was classed as inactive. With `CC(NC(C)(C)C)C(=O)c1cccc(Cl)c1` (centres undefined), the call was inactive. As to `CN1C(C(=O)Nc2ccccn2)=C(O)c2ccccc2S1(=O)=O`, the compound was called inactive.

On to `Nc1nc2ccc(OC(F)(F)F)cc2s1`, for which the compound was called inactive. `CC(CCc1ccc(O)cc1)NCCc1ccc(O)c(O)c1` (centres undefined): the outcome was inactive.

As to `S=c1nc[nH]c2nc[nH]c12`, the outcome was inactive. Same read-out and setting: to `Nc1nc(Cl)nc2c1ncn2[C@@H]1O[C@H](CO)[C@@H](O)[C@@H]1F` belongs “inactive”; to `Cn1nnc2c(C(N)=O)ncn2c1=O`, “inactive”; to `O=P1(N(CCCl)CCCl)NCCCO1` (centres undefined), “inactive”. As for `O=C(CCCN1CCC2(CC1)C(=O)NCN2c1ccccc1)c1ccc(F)cc1`, the call was inactive. The same measure, in the same setting: the same measure for `CC1COc2c(N3CCN(C)CC3)c(F)cc3c(=O)c(C(=O)O)cn1c23` (centres undefined): “inactive”. The same measure, in the same setting: to `C[N+](C)(C)CC(O)CC(=O)[O-]` (centres undefined) belongs “inactive”; to `COc1ccc(C(=O)c2ccccc2O)c(O)c1`, “inactive”; to `NC(=O)c1cnccn1`, “inactive”. On the same count and under the same terms, the same measure for `NC(=O)COCCN1CCN(C(c2ccccc2)c2ccc(Cl)cc2)CC1` (centres undefined): “inactive”; for `C=CCC1([C@H](C)CCC)C(=O)NC(=O)NC1=O`: “inactive”.

On to `Cc1noc(NS(=O)(=O)c2ccc(N)cc2)c1C`, for which the call was inactive. Take `CCC1=C(C)CN(C(=O)NCCc2ccc(S(=O)(=O)NC(=O)NC3CCC(C)CC3)cc2)C1=O` (centres undefined): the result was inactive. Take `Nc1ccc(C(=O)O)c(O)c1`: the call was inactive.

For the compound `NC(N)=Nc1nc(CSCC/C(N)=N/S(N)(=O)=O)cs1`, the compound was called inactive. As to `O=C1CN(/N=C/c2ccc([N+](=O)[O-])o2)C(=O)N1`, the result was inactive. The same measure, in the same setting: to `Cc1nnc(SCC2=C(C(=O)O)N3C(=O)[C@@H](NC(=O)Cn4cnnn4)[C@H]3SC2)s1` belongs “inactive”. For the compound `Nc1ccc(S(=O)(=O)c2ccc(N)cc2)cc1`, the call was inactive.

In the case of `NC(=O)CC[C@@H]1NC(=O)[C@H](Cc2ccccc2)NC(=O)[C@H](Cc2ccc(O)cc2)NC(=O)CCSSC[C@@H](C(=O)N2CCC[C@H]2C(=O)N[C@@H](CCCN=C(N)N)C(=O)NCC(N)=O)NC(=O)[C@H](CC(N)=O)NC1=O`, the result was inactive. Consider `Clc1ccc2nsnc2c1NC1=NCCN1`, for which the compound was called inactive.
